Test results taken from PubChem BioAssay (EPA / NIEHS).
The source made the active and inactive calls. How the source made its calls: active means hit-call score of the fitted dose curve at least 0.9, where 1 is the maximum; inactive means score below 0.9.

How the values were obtained:
[1] = biological target: Transcription factor E2F1 (Homo sapiens) (UniProt Q01094); assay: ATG_E2F_CIS: Attagene CIS-FACTORIAL HepG2 Assay for human E2F Transcription Factor 1 (AID 2282935); settings: HepG2 Attagene cis-reporter, E2F reporter RNA transcripts; actives raise or lower the signal
How it was run: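 Liver-derived HepG2 cells expressing transfected promoter-driven reporter units received test chemical for 24 hours. Signal gains or losses were fitted bidirectionally against DMSO.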

[2] = ATG_E_Box_CIS: Attagene CIS-FACTORIAL HepG2 Assay for human Enhancer Box (E-box) (AID 2282936); settings: HepG2 E-box cis-reporter transcription, actives raise or lower the signal
How it was run: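 In this cell-based setup, HepG2 cells bearing transfected promoter-driven reporter units were exposed to chemicals for 24 h; reporter transcripts were amplified, 6-FAM-labelled, cut with HpaI and sized by capillary electrophoresis.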

[3] = ATG_M_61_CIS: Attagene CIS-FACTORIAL HepG2 Assay for M61 Transcription Factor (Internal Marker) (AID 2282937); settings: HepG2 Attagene CIS-FACTORIAL M61 internal marker reporter; actives raise or lower the signal
How it was run: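 Endogenous transcription factor activity in HepG2 is read through transiently transfected cis-element reporter units. After 24 h dosing, RNA undergoes reverse transcription, PCR and primer extension with 6-FAM before capillary electrophoresis; DMSO-referenced bidirectional fit.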

[4] = ATG_EGR_CIS: Attagene CIS-FACTORIAL HepG2 Assay for human Early Growth Response 1 (EGR1) (AID 2282938); settings: HepG2 Attagene CIS-FACTORIAL EGR reporter mRNA; actives raise or lower the signal
How it was run: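 Activity is taken as induction or loss of reporter mRNA versus DMSO, fitted bidirectionally. Transcripts from cis-regulated reporter units in transiently transfected HepG2 were measured after 24 h by RT-PCR with capillary electrophoresis.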

[5] = ATG_M_19_CIS: Attagene CIS-FACTORIAL HepG2 Assay for M19 Transcription Factor (Internal Marker) (AID 2282939); settings: HepG2 Attagene CIS-FACTORIAL M19 internal marker reporter; actives raise or lower the signal
How it was run: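 Background-control endpoint from a multiplexed HepG2 reporter panel. Cells carrying cis-regulated reporter constructs are treated 24 h, then reporter transcripts are amplified, fluorescently labelled and sized by capillary electrophoresis. DMSO defines baseline.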

[6] = ATG_Ets_CIS: Attagene CIS-FACTORIAL HepG2 Assay for human Erythroblast Transformation Specific (ETS) (AID 2282941); settings: HepG2 ETS cis-reporter transcription, actives raise or lower the signal
How it was run: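 RT-PCR/capillary electrophoresis fluorescence read-out of reporter mRNA; HepG2 transient multi-reporter transfection; 24 h compound exposure; gain or loss of signal fitted bidirectionally relative to DMSO.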

[7] = biological target: Hepatocyte nuclear factor 3-beta (Homo sapiens) (UniProt Q9Y261); assay: ATG_FoxA2_CIS: Attagene CIS-FACTORIAL HepG2 Assay for human Forkhead box A2 (FOXA2) (AID 2282942); settings: HepG2 cis-reporter transcription factor activity, 24 h; actives raise or lower the signal
How it was run: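 Reporter transcript induction is measured by fluorescence after capillary electrophoresis of RT-PCR products from HepG2 cells exposed 24 h. Cis-regulated reporter units report endogenous factor activity; curves fitted both directions against DMSO.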

[8] = ATG_FoxO_CIS: Attagene CIS-FACTORIAL HepG2 Assay for human Forkhead box O (FoxO) (AID 2282943); settings: HepG2 Attagene cis-reporter, FoxO element, mRNA; actives raise or lower the signal
How it was run: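 Transfected HepG2 reporter cells exposed to test chemical for 24 h; reporter RNA measured by reverse transcription, PCR and fluorescent capillary electrophoresis; curves fitted for increases and decreases against DMSO.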

[9] = ATG_GATA_CIS: Attagene CIS-FACTORIAL HepG2 Assay for human GATA Binding Protein (AID 2282944); settings: HepG2 GATA cis-element reporter, Attagene multiplex mRNA; actives raise or lower the signal
How it was run: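 Endogenous transcription factor activity was captured through cis-promoter-driven reporters in transfected HepG2 cells. After 24 h exposure, reporter transcripts were quantified by RT-PCR with fluorescent capillary electrophoresis, and responses fitted both directions against DMSO.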

[10] = ATG_ERE_CIS: Attagene CIS-FACTORIAL HepG2 Assay for Estrogen Response Element (ERE) (AID 2282940); settings: HepG2 ERE cis-reporter, Attagene RNA transcript; actives raise or lower the signal
How it was run: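 Cells used were human hepatoma HepG2, transfected with multiple reporter transcription units under cis-regulatory promoters. Reporter mRNA, read 24 h post-dosing via fluorescent RT-PCR products on capillary electrophoresis, was fitted bidirectionally relative to DMSO.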

Chain of Transcription factor E2F1 (Homo sapiens) (Q01094 whole entry, looked up): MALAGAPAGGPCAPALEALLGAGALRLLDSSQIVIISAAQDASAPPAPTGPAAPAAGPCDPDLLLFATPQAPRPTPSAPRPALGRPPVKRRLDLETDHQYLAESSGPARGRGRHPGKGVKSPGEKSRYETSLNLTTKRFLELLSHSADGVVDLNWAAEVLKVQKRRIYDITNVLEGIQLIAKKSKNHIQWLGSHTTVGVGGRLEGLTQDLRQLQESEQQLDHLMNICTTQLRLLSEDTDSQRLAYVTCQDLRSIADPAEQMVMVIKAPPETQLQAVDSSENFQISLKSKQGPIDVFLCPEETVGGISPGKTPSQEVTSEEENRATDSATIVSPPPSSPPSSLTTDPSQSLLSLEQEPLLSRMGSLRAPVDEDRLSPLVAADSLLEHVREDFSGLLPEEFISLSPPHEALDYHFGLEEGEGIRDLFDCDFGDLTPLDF
Chain of Hepatocyte nuclear factor 3-beta (Homo sapiens) (Q9Y261 whole entry, looked up): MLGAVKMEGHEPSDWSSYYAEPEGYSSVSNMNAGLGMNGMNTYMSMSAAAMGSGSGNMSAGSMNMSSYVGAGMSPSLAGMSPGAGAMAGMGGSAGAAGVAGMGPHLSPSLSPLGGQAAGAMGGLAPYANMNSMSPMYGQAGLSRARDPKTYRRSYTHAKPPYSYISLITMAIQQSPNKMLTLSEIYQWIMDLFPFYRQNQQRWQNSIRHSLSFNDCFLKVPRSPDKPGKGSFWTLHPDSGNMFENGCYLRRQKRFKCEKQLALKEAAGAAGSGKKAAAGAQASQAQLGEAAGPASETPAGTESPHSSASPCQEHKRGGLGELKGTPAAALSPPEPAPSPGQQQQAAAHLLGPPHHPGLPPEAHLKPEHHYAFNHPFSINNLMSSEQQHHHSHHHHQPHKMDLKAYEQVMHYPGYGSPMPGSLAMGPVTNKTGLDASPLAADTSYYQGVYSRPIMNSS

SMILES: CC(=O)OCC=C(C)CCC=C(C)CCC=C(C)C
- outcome [1]: inactive
- outcome [2]: inactive
- outcome [3]: inactive
- outcome [4]: inactive
- AC50 [5]: 183 µM (active)
- AC50 [6]: 179 µM (active)
- AC50 [7]: 146 µM (active)
- AC50 [8]: 128 µM (active)
- AC50 [9]: 167 µM (active)

SMILES: CCO[Si](CC)(OCC)OCC
- outcome [1]: inactive
- outcome [2]: inactive
- outcome [3]: inactive
- outcome [4]: inactive
- outcome [5]: inactive
- outcome [10]: inactive
- outcome [6]: inactive
- outcome [7]: inactive
- outcome [8]: inactive
- outcome [9]: inactive

SMILES: S=c1[nH][nH]c(=S)s1
- outcome [1]: inactive
- outcome [2]: inactive
- outcome [3]: inactive
- outcome [4]: inactive
- outcome [5]: inactive
- outcome [10]: inactive
- outcome [6]: inactive
- outcome [8]: inactive
- outcome [9]: inactive

SMILES: CCCOC(=O)CC
- outcome [1]: inactive
- outcome [2]: inactive
- outcome [3]: inactive
- outcome [4]: inactive
- outcome [5]: inactive
- outcome [10]: inactive
- outcome [6]: inactive
- outcome [8]: inactive
- outcome [9]: inactive

SMILES: CCCCCCC(C)O (stereo not given)
- outcome [1]: inactive
- outcome [2]: inactive
- outcome [3]: inactive
- outcome [4]: inactive
- outcome [5]: inactive
- outcome [10]: inactive
- outcome [6]: inactive
- outcome [7]: inactive
- outcome [8]: inactive
- outcome [9]: inactive

SMILES: O=C(O)c1cccc(Cl)n1
- outcome [1]: inactive
- outcome [2]: inactive
- outcome [3]: inactive
- outcome [4]: inactive
- outcome [10]: inactive
- outcome [6]: inactive
- outcome [7]: inactive
- outcome [8]: inactive
- outcome [9]: inactive

SMILES: CC1=CC(O)CC(C)(C)C1 (stereo not given)
- outcome [1]: inactive
- outcome [2]: inactive
- outcome [3]: inactive
- outcome [4]: inactive
- outcome [5]: inactive
- outcome [6]: inactive
- outcome [7]: inactive
- outcome [8]: inactive
- outcome [9]: inactive

SMILES: CC/C=C\CCOC(=O)C(C)C
- outcome [1]: inactive
- outcome [2]: inactive
- outcome [3]: inactive
- outcome [4]: inactive
- outcome [5]: inactive
- outcome [6]: inactive
- outcome [7]: inactive
- outcome [8]: inactive
- outcome [9]: inactive

SMILES: CC(C)CCOC(=O)CC(C)C
- outcome [1]: inactive
- outcome [2]: inactive
- outcome [3]: inactive
- outcome [4]: inactive
- outcome [10]: inactive
- outcome [6]: inactive
- outcome [7]: inactive
- outcome [8]: inactive
- outcome [9]: inactive

SMILES: CCCCC(CC)COCCO (stereo not given)
- outcome [1]: inactive
- outcome [2]: inactive
- outcome [3]: inactive
- outcome [4]: inactive
- outcome [5]: inactive
- outcome [6]: inactive
- outcome [7]: inactive
- outcome [8]: inactive
- outcome [9]: inactive

SMILES: CC(C)OB(OC(C)C)OC(C)C
- outcome [1]: inactive
- outcome [2]: inactive
- outcome [3]: inactive
- outcome [4]: inactive
- outcome [10]: inactive
- outcome [6]: inactive
- outcome [7]: inactive
- outcome [8]: inactive
- outcome [9]: inactive

SMILES: O=C(O)c1ccco1
- outcome [1]: inactive
- outcome [2]: inactive
- outcome [3]: inactive
- outcome [4]: inactive
- outcome [10]: inactive
- outcome [6]: inactive
- outcome [7]: inactive
- outcome [8]: inactive
- outcome [9]: inactive

SMILES: CCC(C)(C)c1cc(O)c(C(C)(C)CC)cc1O
- outcome [1]: inactive
- outcome [2]: inactive
- outcome [3]: inactive
- AC50 [4]: 14.1 µM (active)
- outcome [10]: inactive
- outcome [6]: inactive
- outcome [7]: inactive
- AC50 [8]: 10.1 µM (active)
- AC50 [9]: 27.2 µM (active)

SMILES: CCCCOCCOCCOCCO
- outcome [1]: inactive
- outcome [2]: inactive
- outcome [3]: inactive
- outcome [4]: inactive
- outcome [5]: inactive
- outcome [6]: inactive
- outcome [7]: inactive
- outcome [8]: inactive
- outcome [9]: inactive

SMILES: CCCCCCCCSCc1cc(C)c(O)c(CSCCCCCCCC)c1
- outcome [1]: inactive
- outcome [2]: inactive
- outcome [3]: inactive
- outcome [4]: inactive
- outcome [5]: inactive
- outcome [6]: inactive
- outcome [7]: inactive
- outcome [8]: inactive
- outcome [9]: inactive

SMILES: O=S1(=O)CC=CC1
- outcome [1]: inactive
- outcome [2]: inactive
- outcome [3]: inactive
- outcome [4]: inactive
- outcome [5]: inactive
- outcome [6]: inactive
- outcome [7]: inactive
- outcome [8]: inactive
- outcome [9]: inactive

SMILES: C=C/C(C)=C/C/C=C(\C)CCC=C(C)C
- outcome [1]: inactive
- outcome [2]: inactive
- outcome [3]: inactive
- outcome [4]: inactive
- AC50 [10]: 56.8 µM (active)
- outcome [6]: inactive
- outcome [7]: inactive
- outcome [8]: inactive
- outcome [9]: inactive

SMILES: FC(F)(F)c1ccc(Cl)c(Cl)c1
- outcome [1]: inactive
- outcome [2]: inactive
- outcome [3]: inactive
- outcome [4]: inactive
- outcome [5]: inactive
- outcome [6]: inactive
- outcome [7]: inactive
- outcome [8]: inactive
- outcome [9]: inactive

SMILES: Nc1ccn([C@H]2CC[C@@H](CO)O2)c(=O)n1
- outcome [1]: inactive
- outcome [2]: inactive
- outcome [3]: inactive
- outcome [4]: inactive
- outcome [5]: inactive
- outcome [6]: inactive
- outcome [7]: inactive
- outcome [8]: inactive
- outcome [9]: inactive

SMILES: COc1cc(OC)c2ccc(=O)oc2c1
- outcome [1]: inactive
- outcome [2]: inactive
- outcome [3]: inactive
- outcome [4]: inactive
- outcome [10]: inactive
- outcome [6]: inactive
- outcome [7]: inactive
- outcome [8]: inactive
- outcome [9]: inactive

SMILES: C=CCOCC(O)CO (stereo not given)
- AC50 [1]: 149 µM (active)
- outcome [2]: inactive
- outcome [3]: inactive
- outcome [4]: inactive
- outcome [5]: inactive
- outcome [6]: inactive
- outcome [7]: inactive
- outcome [8]: inactive
- AC50 [9]: 164 µM (active)

SMILES: CC(=O)C1=C(C)[C@@H]2C[C@@]3(C1)[C@H](C)CC[C@H]3C2(C)C
- AC50 [1]: 139 µM (active)
- outcome [2]: inactive
- AC50 [3]: 75.3 µM (active)
- outcome [4]: inactive
- AC50 [5]: 100 µM (active)
- outcome [6]: inactive
- outcome [7]: inactive
- outcome [8]: inactive
- outcome [9]: inactive
